In the library only some 19% were active in any assay of this set; here they are far more common.
DT40 TDP1 CPT: DT40-hTDP1 cell growth loss with CPT; chicken DT40 Tdp1-/-;hTDP1 cells + 20 nM CPT, ATP luminescence, 48 h; Potency, µM (highest dose often 46.2 µM), for the others: at the top dose activity change, negative = growth inhibition, actives largely listed as inhibitors; hit rate 12% among 420,000; AID 686979; further: nearly all actives have a fitted effect of over 55% in size
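Chicken DT40 Tdp1-/- cells stably complemented with human TDP1 were seeded at 400 cells/well in medium containing 20 nM camptothecin, exposed to pin-transferred compounds, and grown at 37 °C for at least 48 hr. Viability was read as ATP luminescence.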
HT1080-NT tox: kills 2HG-producing HT-1080-NT fibrosarcoma cells; HT-1080-NT fibrosarcoma viability, CellTiter-Glo ATP luminescence, 48 h; Potency, µM (series often up to 46.1 µM), inactives show top-dose activity, negative = less viability, most hits filed as cytotoxic; AID 686970; hit rate 1.6% among 360,000;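 further: NT is the 2HG producing partner of a matched IDH1 knockdown line; 0% = DMSO-treated cells and -100% = media-only wells without cells; nearly all actives have a fitted effect of over 55% in size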
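Viability of the 2HG-overproducing fibrosarcoma line after 48 hours of compound exposure at 37 degrees C was determined by luminescence with CellTiter-Glo, and concentration-effect curves were then fitted and categorized.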
KB-3-1 cytotox: kills parental KB-3-1 adenocarcinoma cells | Potency, µM (titrated, usually from 46.1 µM), hits mostly cytotoxic | KB-3-1 viability, CellTiter-Glo ATP luminescence, 72 h | AID 1347075 | hit rate 1.4% among 400,000; further: nearly all actives have a fitted effect of over 60% in size
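Here the drug-naive KB-3-1 line serves as comparator for MDR sub-line selectivity; cells received compound titrations, 72 h at 37 °C, then CellTiter-Glo readout.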
TDP1 cell noCPT: qHTS for Inhibitors of human tyrosyl-DNA phosphodiesterase 1 (TDP1): qHTS in cells in absence of CPT | hit rate 15% among 420,000 | AID 686978, 2013 | Potency, µM (top dose mostly 46.2 µM), without a hit: at the top dose activity change, negative = growth inhibition, actives largely listed as inhibitors | DT40 Tdp1-/- hTDP1 cells, no CPT, ATP luminescence, 48 h; further: nearly all actives have a fitted effect of over 55% in size
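Stably hTDP1-transfected Tdp1-null chicken DT40 cells were treated with library compounds minus camptothecin and grown for at least 48 hr at 37 °C, after which cellular ATP was quantified by luminescence.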
KB-V1 MDR tox: kills drug-selected multidrug resistant KB-V1 cells; hit rate 3.4% among 400,000; Potency, µM (highest dose often 46.1 µM), actives largely listed as cytotoxic; KB-V1 MDR cells viability, CellTiter-Glo, 72 h; AID 1347076; further: nearly all actives have a fitted effect of over 60% in size
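Cells of the MDR subline KB-V1 are plated, dosed with compound at multiple concentrations, and incubated 72 h at 37 degrees C; CellTiter-Glo is then added and luminescence read after 10 min.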
HT1080 IDH1KD tx: kills HT-1080 cells with IDH1 knockdown | Potency, µM (top dose mostly 46.1 µM), without a hit: at the top dose activity, negative = toxicity, usual class: cytotoxic | HT-1080 IDH1 knockdown viability, ATP luminescence, 48 h | hit rate 2% among 360,000 | AID 686971;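 further: 0% = DMSO wells and -100% = cell-free medium wells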
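After a 2 h attachment period, IDH1KD HT-1080 cells took pin-transferred compound for 48 h at 37 °C; ATP-based luminescence after 10 min room-temperature reagent incubation reported viability.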
An asterisk follows results filed as active; i = inactive; ? = inconclusive; / = no result given; ! = not active in a repeat; [ ] = remark or other dose. The call rests on the fitted dose curve; in most records, active means well fitted curve in the direction sought with a large enough effect; inconclusive means small, poorly fitted or top-dose-only effect, or another doubt; inactive means no such curve, though single readings can be large; an effect the other way counts as inactive or inconclusive. Unless noted, on the % scale 0 is the no-effect control and ±100 the full control effect; potency means the concentration at half of the fitted maximal effect.

SMILES | DT40 TDP1 CPT | HT1080-NT tox | KB-3-1 cytotox | TDP1 cell noCPT | KB-V1 MDR tox | HT1080 IDH1KD tx
CCc1c(C)sc2c1CCN(C(=O)Nc1ccccc1Cl)C2c1ccc(OC)cc1 (configuration not stated) | ? | / | i | 14.6µM* | i | /
COc1cc(C2C(C(=O)Nc3ccccc3C)=C(C)Nc3ncnn32)ccc1OCC(N)=O (configuration not stated) | -7.4% | / | i | -1.1% | ? | /
N[C@H]1CONC1=O | 4.2% | -17.5% | i | 14.3% | i | 0.4%
COCCNC(=O)c1cc2c(=O)n(C)c3ccccc3c2n1C | -10.4% | 10.1% | i | -14.4% | ? | 12.9%
Clc1ccc(-c2nc3ccccc3n2OCc2ccccc2)cc1 | 20.6µM* | 2.0% | i | 20.6µM* | i | 3.1%
O=C(CNC(=O)c1ccncc1)N/N=C/c1ccc(O)cc1O | ? | -16.7% | i | 18.4µM* | i | -6.9%
CN(C)Cc1ccccc1-c1cncnc1Nc1ccc(F)cc1 | -17.1% | / | / | -10.3% | / | /
COc1ccc(C(c2nnnn2-c2ccc3c(c2)OCCO3)N2CCN(C/C=C/c3ccccc3)CC2)cc1 (configuration not stated) | 16.4µM* | ? | i | 16.4µM* | i | ?
CCOC(=O)[C@@H]1[C@H]2COc3cc(OC)ccc3[C@@H]2N2C(=O)N(c3ccc(C(F)(F)F)cc3)C(=O)[C@]12C | 23.1µM* | 10.6% | i | 20.6µM* | i | 18.6%
CCOC(=O)N1CCN(C(=S)NCCOC)CC1 | 0.6% | -4.9% | i | 8.6% | i | -5.0%
CCOC(=O)c1c(C)[nH]c(C(=O)OCc2ccc(F)cc2)c1C | -8.9% | 3.4% | i | 1.7% | i | 10.7%
CN1CCN(c2cc(-c3ccc4ccccc4c3)nc3ccnn23)CC1 | 23.1µM* | ? | i | ? | i | 27.5%
CCOc1cc2[nH]c(=S)n(CCN3CCCCC3CC)c(=O)c2cc1OCC (configuration not stated) | ? | 0.5% | i | 16.4µM* | ? | -10.5%
O=C(COC(=O)c1ccccc1Br)Nc1ccc2[nH]c(=O)[nH]c2c1 | -1.5% | -2.4% | i | 12.1% | i | 0.3%
CCCCCCCNC(=O)C1(CC2CC(c3ccc(Cl)cc3)=NO2)CCN(C(=O)CCCCCBr)CC1 (configuration not stated) | 16.4µM* | -12.0% | i | 18.4µM* | i | -16.4%
Cc1cc(N2CCN(C)CC2)nc2ccc(NC(=S)N3CCN(c4ccc(F)cc4)CC3)cc12 | ? | ? | i | 10.3µM* | i | ?
COc1ccc(N2CC(O)=C(c3nc(-c4ccc(F)cc4)cs3)C2=N)cc1Cl | ? | 16.8% | i | ? | i | 23.1%
O=C(COc1ccc(F)cc1)N1c2ccccc2CCc2ccccc21 | ? | -0.7% | i | 18.4µM* | i | 0.6%
CCCCN(CCCNC(=O)c1ccc(Sc2ccc(Cl)cc2)c(NC(C)=O)c1)c1ccccc1 | ? | / | / | -101.8% | / | /
O=C(CCC(=O)Nc1ccccc1)NNC(=O)C(c1ccccc1)c1ccccc1 | -4.9% | -20.3% | i | -17.8% | i | ?
c1ccc(CSc2nnc(SCc3ccccn3)s2)nc1 | -27.9% | 18.8% | i | -4.2% | 16.4µM* | 8.8%
Cc1ccc(C)c(SCC(=O)N(C)CC(=O)Nc2ccc(N3CCOCC3)cc2)c1 | -17.7% | -18.9% | i | -20.2% | i | -12.3%
Clc1ccc(/C=C/c2ccnc3ccccc23)cc1 | 10µM* | / | i | 8.91µM* | i | /
Cc1ccc(S(=O)(=O)N2CCCCC2)cc1C(=O)N(C)CCOc1ccccc1 | -24.5% | 26.9% | i | -12.7% | i | 0.2%
O=C1N(Cc2cccnc2)C[C@@H]2C[C@@H](c3cccc(OC4CCCC4)c3)N3CCC[C@@]123 | ? | -8.9% | i | ? | i | -4.8%
SMILES | DT40 TDP1 CPT | HT1080-NT tox | KB-3-1 cytotox | TDP1 cell noCPT | KB-V1 MDR tox | HT1080 IDH1KD tx
Cc1ccc(C(=O)Nc2cccc(C(O)c3ccccc3)c2)cc1 (configuration not stated) | -25.9% | -6.5% | i | ? | i | -9.8%
C/C(=N\NC(=S)NCc1ccccc1)c1cccc(Br)c1 | 14.6µM* | -23.3% | i | 20.6µM* | ? | ?
COCCCNCCC(CCC(C)C)c1ccc2c(c1)OCO2 (configuration not stated) | ? | 20.6µM* | ? | 20.6µM* | ? | 14.6µM*
O=C(NNC(=O)C1CCCO1)c1ccc(F)cc1 (configuration not stated) | 14.4% | 2.6% | i | -21.3% | i | 3.1%
Cc1ccc(Nc2nc(Cl)c(C=O)s2)cc1Cl | ? | 18.4µM* | ? | ? | i | ?
CCCc1cc(=O)[nH]c(Nc2ccc(Cl)cc2)n1 | ? | -20.7% | ? | 16.4µM* | ? | ?
CCC(C)(C)NC(=O)c1ccc(S(=O)(=O)N(C)c2ccccc2OC)cc1 | -19.8% | 12.9% | i | -10.6% | i | 2.2%
CCOc1ccc(/C=N/NC(=O)C(O)c2ccccc2)c(O)c1 (configuration not stated) | 4.11µM* | ? | i | ? | i | 11.6µM*
COCC(=O)N1C[C@H]2CON(C)[C@H]2C[C@H]1c1cccc(-c2ccc(C#N)cc2)c1 | -2.9% | -0.5% | i | -11.4% | i | 0.6%
COC(=O)[C@H](CC(C)C)NC(=O)N1CCC(C)CC1 | 5.8% | ? | i | -9.6% | i | 15.6%
O=C1NC(=O)C(CC(=O)N(c2ccccc2)C2(C(=O)NC3CCCC3)CCCCC2)N1 (configuration not stated) | -27.7% | -0.3% | i | -13.9% | i | -0.7%
CCOC(=O)c1ccc(NC(=O)c2sc3nc4n(c(=O)c3c2C)CCC4)cc1 | 16.4µM*! | 1.2% | i | 18.4µM* | i | ?
Cc1ccc(NC(=O)Cn2nnc(C(=O)NCc3cccs3)c2N)cc1F | -6.5% | -16.8% | i | 25.5% | i | -11.7%
COc1ccccc1OCC(=O)NCC1(N(C)C)CCCCC1 | -3.5% | / | i | -5.7% | i | /
COc1ccc(S(=O)(=O)N2CCCCCC2)cc1C(=O)N(C)CCOc1ccccc1 | ? | -1.1% | i | 18.4µM* | ? | -0.3%
CCCOc1ccc(CNC(=O)c2ccc(-n3c(C)cc4c3CCC(C)C4)cc2)cc1 (configuration not stated) | ? | / | i | ? | i | /
CC(C)(C)c1ccc(OCc2nnc(-c3ccccc3)o2)cc1 | -26.0% | / | i | -26.4% | i | /
CCOc1cc(/C=N/Nc2nc(-c3cccs3)c(NC(C)=O)s2)ccc1O | -2.9% | -4.2% | i | 13µM* | ? | -6.5%

Screening data from PubChem BioAssay.
